Test results from PubChem BioAssay (NCATS).
Records with an inconclusive call do not appear.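 How the source made its calls, unless noted: active means compounds whose dose series gives a full or clear partial fitted curve of increased nuclear translocation; inconclusive means weak partial curve or effect only at the top dose; inactive means no dose-dependent translocation response.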

Tested on: not listed separately
Test: Stat Signaling Pathway (AID 446; active means well fitted curve in either direction with a large enough effect, not every such curve was filed as active;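 further: ME-180 cervical cancer cells given 40 pM IL-6 alongside compound; SIE-controlled beta-lactamase reporter measured as 460/530 nm FRET emission ratio; on the % scale 0 is the no-effect control and ±100 the full control effect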)
Settings: ME-180 (cervical carcinoma) SIE beta-lactamase reporter, IL-6 stimulated, 5 h; at 17.2 µM (top of the series) unless noted
How it was run: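 Overnight-plated ME-180 cells bearing a STAT Inducible Element beta-lactamase reporter; 5 h co-exposure to compound and 40 pM IL-6; values normalized to 300 pM IL-6 and 125 nM JAK inhibitor controls.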

activity, negative = inhibition, inactive:
CCN(CC)C(=O)CSc1nc2ccccc2c(=O)n1CC1CCCCC1 -17.5%
O=C(CSc1nc2ccccc2c(=O)n1CC1CCCCC1)N1CCOCC1 -21.6%
CC1(C)Cc2c(C#N)c(SCC(=O)c3ccccc3)nc(N3CCCC3)c2CO1 6.65%
CCOC(=O)C(C)Sc1nc(-c2cccs2)ccc1C#N (centres undefined) -3.63%
C=CCSc1nnc2n(-c3ccccc3OC)c(=O)c3c4c(sc3n12)CCC4 6.42%
C=C(C)CSc1nnc2n(C)c(=O)c3c4c(sc3n12)CCC4 2.61%
CC(NC(=O)OC(C)(C)C)C(=O)Oc1ccc2ccc(=O)oc2c1 (centres undefined) 10.7%
CCSc1nc2sc3c(c2c2nnc(SCC(=O)NCc4ccco4)n12)CCCC3 -18.7%
Cc1ccc(N2C(=O)CC(N(O)C3CC(=O)N(c4ccc(C)cc4)C3=O)C2=O)cc1 (centres undefined) -25.3%
O=C(O)CC(NCc1ccco1)C(=O)OCC1CCCO1 (centres undefined) -1.58%
C=C1c2cc(OC)ccc2NC(=O)N1CC 1.02%
COc1ccc(S(=O)(=O)N2CCC(N3CCCCC3)CC2)cc1 6.94%
CCOC(=O)c1[nH]c2cc(OC)c(OC)cc2c1NC(=O)C(C)N1CCN(Cc2ccccc2)CC1 (centres undefined) -4.92%
C[C@]12CC[C@@H]3c4ccc(O)cc4CC[C@H]3[C@@H]1CC[C@@H]2OC(=O)CCC(=O)O -12.1%
CCC(=O)Oc1ccc(C(CC)C(CC)c2ccc(OC(=O)CC)cc2)cc1 (centres undefined) -3.77%
CCSc1nnc(NC(=O)C(C(F)(F)F)C(F)(F)F)s1 -21.8%
CCN(CC)CCCn1c(C)cc2c(c1=O)C(c1cccc(Cl)c1)C(C#N)=C(N)O2 (centres undefined) -2.98%
COCCNC(=O)c1c(N)n(/N=C/c2cccs2)c2nc3ccccc3nc12 19.9%
COc1ccc(CSc2nnc3n(C)c(=O)c4c5c(sc4n23)CCCC5)cc1 0.924%
Cc1cccn2c(=O)c3cc(C(N)=S)c(=N)n(CCCOC(C)C)c3nc12 13.3%
NC(Cc1ccc(Oc2ccc(O)cc2)cc1)C(=O)O (centres undefined) -1.48%
CCCCNC(=O)c1c(N)n(/N=C/c2cccnc2)c2nc3ccccc3nc12 16.8%
COC(=O)CSc1nc(-c2cccs2)ccc1C#N -2.18%
CCCCNC(=O)N(C)c1nncnc1C(=O)NC 11.5%

Target: Glucocorticoid receptor (Homo sapiens) (UniProt P04150)
Test: GR-GFP Redistribution (AID 450); further: potency means the concentration at half of the fitted maximal effect
Settings: U2OS GR-GFP nuclear translocation, laser cytometry, 2 h; series mostly up to 20.6 µM

Glucocorticoid receptor (Homo sapiens), sequence (P04150 whole entry, looked up): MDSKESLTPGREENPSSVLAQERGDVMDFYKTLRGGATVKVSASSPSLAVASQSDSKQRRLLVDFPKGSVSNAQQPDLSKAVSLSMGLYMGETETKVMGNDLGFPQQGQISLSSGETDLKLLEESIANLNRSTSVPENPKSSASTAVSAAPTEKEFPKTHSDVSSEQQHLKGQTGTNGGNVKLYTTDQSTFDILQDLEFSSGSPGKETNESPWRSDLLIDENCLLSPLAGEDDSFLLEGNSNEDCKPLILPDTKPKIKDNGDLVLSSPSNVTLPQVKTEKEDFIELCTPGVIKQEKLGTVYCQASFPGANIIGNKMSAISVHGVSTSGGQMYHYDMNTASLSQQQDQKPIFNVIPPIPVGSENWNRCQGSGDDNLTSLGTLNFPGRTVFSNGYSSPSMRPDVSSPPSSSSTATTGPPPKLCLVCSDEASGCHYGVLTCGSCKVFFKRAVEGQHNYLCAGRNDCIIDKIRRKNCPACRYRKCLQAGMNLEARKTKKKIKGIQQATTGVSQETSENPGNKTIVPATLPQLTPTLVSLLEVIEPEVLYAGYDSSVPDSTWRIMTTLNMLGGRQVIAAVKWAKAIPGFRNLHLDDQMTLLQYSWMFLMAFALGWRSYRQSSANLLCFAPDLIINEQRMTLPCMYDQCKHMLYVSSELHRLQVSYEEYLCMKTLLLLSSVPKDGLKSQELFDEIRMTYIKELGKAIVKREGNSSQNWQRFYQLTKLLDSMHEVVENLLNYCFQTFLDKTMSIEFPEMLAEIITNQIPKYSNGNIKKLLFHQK

Potency, inactive:
Cc1cccc(OCCN2CSC(=S)N(C)C2)c1 > 20.6 µM
Cc1c(C)c2cc(Cl)c(O)c(CN3CCCC(C)C3)c2oc1=O (centres undefined) > 20.6 µM
C=CCn1c(SCC#N)nc2c(c1=O)C(C)(C)Cc1ccccc1-2 > 20.6 µM
COc1ccc2c(c1OC)C(=O)N1c3ccccc3C(=O)N(c3ccccc3F)C21 (centres undefined) > 20.6 µM
COc1cc([C@@H]2[C@H]3CNCC=C3C(C#N)=C(N)C2(C#N)C#N)ccc1OC(C)C > 20.6 µM
Fc1ccccc1-c1nc(NCCCN2CCOCC2)c2ccccc2n1 > 20.6 µM
COc1cccc(-c2nc(N3CCC(C)CC3)c3ccccc3n2)c1O > 20.6 µM
CCOc1cccc(-c2nnc3sc(-c4cc(OC)c(OC)c(OC)c4)nn23)c1 > 20.6 µM
Cc1cc(Cn2ccnc2)c(C)cc1Cn1ccnc1 > 20.6 µM
COCc1[nH]nc2c1C(c1ccc(OC)cc1)C(C#N)=C(N)O2 (centres undefined) > 20.6 µM
Cc1nnc(NCc2n[nH]c(=O)c3ccccc23)c2ccccc12 > 20.6 µM
Cn1c(Cl)cnc1C1CC(=O)c2cc(Cl)ccc2O1 (centres undefined) > 20.6 µM
CN(C)CCCOC(=O)c1ccc(Cl)cc1Cl > 20.6 µM
CN1CCN(CCC(=O)N2c3ccccc3Sc3ccc(Cl)cc32)CC1 > 20.6 µM
Cc1cc2c(c(=O)n1Cc1ccccn1)C(c1ccc3c(c1)OCO3)C(C#N)=C(N)O2 (centres undefined) > 20.6 µM
COCCCn1cnc2c(c1=O)c1nc3ccccc3nc1n2CCc1ccccc1 > 20.6 µM
CCN(CC)C(=O)CSc1nc2ccccc2c(=O)n1CC1CCCCC1 > 20.6 µM
O=C(CSc1nc2ccccc2c(=O)n1CC1CCCCC1)N1CCOCC1 > 20.6 µM
CC1(C)Cc2c(C#N)c(SCC(=O)c3ccccc3)nc(N3CCCC3)c2CO1 > 20.6 µM
CCOC(=O)C(C)Sc1nc(-c2cccs2)ccc1C#N (centres undefined) > 20.6 µM
C=CCSc1nnc2n(-c3ccccc3OC)c(=O)c3c4c(sc3n12)CCC4 > 20.6 µM
C=C(C)CSc1nnc2n(C)c(=O)c3c4c(sc3n12)CCC4 > 20.6 µM
CC(NC(=O)OC(C)(C)C)C(=O)Oc1ccc2ccc(=O)oc2c1 (centres undefined) > 20.6 µM
CCSc1nc2sc3c(c2c2nnc(SCC(=O)NCc4ccco4)n12)CCCC3 > 20.6 µM
Cc1ccc(N2C(=O)CC(N(O)C3CC(=O)N(c4ccc(C)cc4)C3=O)C2=O)cc1 (centres undefined) > 20.6 µM
O=C(O)CC(NCc1ccco1)C(=O)OCC1CCCO1 (centres undefined) > 20.6 µM
C=C1c2cc(OC)ccc2NC(=O)N1CC > 20.6 µM
COc1ccc(S(=O)(=O)N2CCC(N3CCCCC3)CC2)cc1 > 20.6 µM
CCOC(=O)c1[nH]c2cc(OC)c(OC)cc2c1NC(=O)C(C)N1CCN(Cc2ccccc2)CC1 (centres undefined) > 20.6 µM
C[C@]12CC[C@@H]3c4ccc(O)cc4CC[C@H]3[C@@H]1CC[C@@H]2OC(=O)CCC(=O)O > 20.6 µM
CCC(=O)Oc1ccc(C(CC)C(CC)c2ccc(OC(=O)CC)cc2)cc1 (centres undefined) > 20.6 µM
CCSc1nnc(NC(=O)C(C(F)(F)F)C(F)(F)F)s1 > 20.6 µM
CCN(CC)CCCn1c(C)cc2c(c1=O)C(c1cccc(Cl)c1)C(C#N)=C(N)O2 (centres undefined) > 20.6 µM
COCCNC(=O)c1c(N)n(/N=C/c2cccs2)c2nc3ccccc3nc12 > 20.6 µM
COc1ccc(CSc2nnc3n(C)c(=O)c4c5c(sc4n23)CCCC5)cc1 > 20.6 µM
Cc1cccn2c(=O)c3cc(C(N)=S)c(=N)n(CCCOC(C)C)c3nc12 > 20.6 µM
NC(Cc1ccc(Oc2ccc(O)cc2)cc1)C(=O)O (centres undefined) > 20.6 µM
CCCCNC(=O)c1c(N)n(/N=C/c2cccnc2)c2nc3ccccc3nc12 > 20.6 µM
COC(=O)CSc1nc(-c2cccs2)ccc1C#N > 20.6 µM
CCCCNC(=O)N(C)c1nncnc1C(=O)NC > 20.6 µM
